ABCB6 inh MLPCN = inhibitors of human ABC transporter ABCB6; Q9NP58; K562-ABCB6 porphyrin accumulation, flow cytometry, 1 h; stronger effect = lower value; fluorescence ratio to DMSO, % at 10 µM; 360,000 tested, 0.19% active; AID 602162;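 active = fluorescence ratio to DMSO below 75%, the collection mean minus 3 SD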;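 note: signal is porphyrin accumulated inside mitochondria; 100% equals median channel fluorescence of DMSO control wells; lower ratio means ABCB6 inhibition with less porphyrin fluorescence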
Target sequence (Q9NP58 whole entry, looked up): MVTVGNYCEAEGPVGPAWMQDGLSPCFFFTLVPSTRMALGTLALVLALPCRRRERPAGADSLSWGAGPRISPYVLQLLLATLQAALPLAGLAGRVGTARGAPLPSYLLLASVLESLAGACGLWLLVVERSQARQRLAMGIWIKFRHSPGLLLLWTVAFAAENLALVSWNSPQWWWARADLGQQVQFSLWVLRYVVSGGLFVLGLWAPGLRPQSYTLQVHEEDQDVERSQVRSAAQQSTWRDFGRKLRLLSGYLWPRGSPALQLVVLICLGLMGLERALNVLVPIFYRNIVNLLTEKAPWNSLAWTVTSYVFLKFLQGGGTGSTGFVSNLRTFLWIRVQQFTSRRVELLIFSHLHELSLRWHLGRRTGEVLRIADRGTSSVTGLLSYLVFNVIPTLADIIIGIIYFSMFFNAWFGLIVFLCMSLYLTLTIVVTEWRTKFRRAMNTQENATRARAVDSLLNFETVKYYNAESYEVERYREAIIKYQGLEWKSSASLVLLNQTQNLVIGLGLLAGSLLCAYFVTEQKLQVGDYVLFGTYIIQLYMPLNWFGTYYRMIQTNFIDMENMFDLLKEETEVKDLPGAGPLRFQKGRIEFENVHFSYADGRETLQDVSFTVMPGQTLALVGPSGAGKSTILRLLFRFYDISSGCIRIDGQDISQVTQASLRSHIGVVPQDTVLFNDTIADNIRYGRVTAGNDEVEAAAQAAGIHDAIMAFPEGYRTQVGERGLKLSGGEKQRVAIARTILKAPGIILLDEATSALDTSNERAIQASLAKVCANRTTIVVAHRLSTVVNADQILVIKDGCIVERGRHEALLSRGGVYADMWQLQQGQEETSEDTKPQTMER
SMARCA2 act = activators of SMARCA2 function; MG213 cells, MMTV-luciferase reporter, dexamethasone, overnight; activation, % at 9.1 µM; 370,000 tested, 1% active; in the data active = activation above about 7.8%;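 note: 0% = vehicle wells and 100% = reference activator wells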
MsrA act = bovine methionine sulfoxide reductase A activation; purified bovine MsrA, absorbance read-out; activation, % at 10.6 µM; 360,000 tested, 0.3% active; AID 602163; in the data active = activation above about 7.5%;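 note: 0% = vehicle and 100% = reference activator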
MsrA inhibitor = inhibits bovine methionine sulfoxide reductase A; purified bovine MsrA, absorbance read-out; inhibition, % at 15.5 µM; 360,000 tested, 0.75% active; in the data active = inhibition above about 4.5%;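 note: 0% = vehicle wells with enzyme and 100% = reference inhibitor wells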
SMARCA2 act conf = confirmation of SMARCA2 (BRM) function activators; shares compounds with SMARCA2 act; activation, % at 9.1 µM; MG213 cells, MMTV-luciferase with dexamethasone, luminescence, overnight; MG213 cells expressing E1A, Rb sequestered; DMSO wells 0%, reference activator 100%; 3,500 tested, 30% active;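 active = activation above its plate's cutoff, the mean activation of tested wells plus 3 SD, cut at about 7.9% in these data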
VP16 Luc act = activates GAL4-VP16 luciferase, flagging SMARCA2 activator hits. 3,500 tested, 41% active. HEK293 GAL4-VP16 pG5luc reporter, luciferase luminescence; scaled: DMSO wells 0%, SAHA wells 100%. shares compounds with SMARCA2 act. AID 686939. activation, % at 9.1 µM;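 active = activation above the solvent-only control well mean plus 3 SD, averaged across control plates, cut at about 5.2% in these data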
* hit, by the source's call; · = no result given. A selection: hits, their analogues and other compounds. The true share with any hit is near 2.1%.

SMILES	ABCB6 inh MLPCN	SMARCA2 act	MsrA act	MsrA inhibitor	SMARCA2 act conf	VP16 Luc act
C/C(=N\NC(=O)c1sccc1C)c1ccncc1	94	9.2*	-4	1	9.4*	10*
Cc1cc(C)cc(NC(=O)CCc2c(C)nn(-c3ccc(N4CCCCC4)nn3)c2C)c1	100	11*	-7	0	3	6.3*
CCOC(=O)C(=NO)C1=CSC2=NNC(C)(C)N12	91	9.2*	-2	1	-1	1
O=C(NC1CCCCN(Cc2cccc(Cl)c2)C1=O)c1ccc(Cl)cc1Cl (stereo not drawn)	·	-3	·	·	·	·
COc1cccc(/C=C2/NC(=O)N(CC(=O)Nc3ccc(C)cc3)C2=O)c1OCc1cccc(C(=O)O)c1	93	-3	-4	1	·	·
O=C(/C=C/c1ccc(Cl)cc1)N1CCN(c2ccc([N+](=O)[O-])c(N3CCOCC3)c2)CC1	97	-3	-2	1	·	·
CN(C)CCCNC(=S)Nc1ccc(-c2ccccc2)cc1	95	-3	-2	0	·	·
CCCCC(=O)N/N=C/c1sccc1C	102	-1	-2	2	·	·
CCOc1ccc(/C=C2\SC(N3CCc4ccccc4C3)=NC2=O)cc1	103	9.0*	-3	0	-1	1
Cc1ccc(NC(=O)c2cc3nc(C)cc(C)n3n2)cc1	104	9.4*	0	0	10*	7.9*
CCN(CC)CCCNc1nc2ccccc2c2nc(-c3ccncc3)nn12	103	23*	0	2	35*	0
Cc1ccsc1/C=N/NC(=O)c1ccc2ccccc2c1	99	4	-3	3	·	·
O=C(NC(=S)Nc1ccc(O)cc1)C1CCCC1	97	1	-3	0	·	·
COC(=O)[C@]1(CNC(=O)Nc2ccc(C)c(Cl)c2)CC(=O)N(C)[C@@H]1c1ccccc1	·	-4	·	·	·	·
CCOc1ccc2nc(SCC#N)c(C#N)cc2c1	99	8.8*	-5	1	7.8*	6.6*
O=C(NCc1ccccc1)[C@H]1CCCN1C(=O)[C@H]1CCCN1C(=O)c1ccc(F)c(C(F)(F)F)c1	·	-4	·	1	·	·
COc1ccc(CN2C[C@]3(C=C(C)Cn4c(=O)n(-c5ccccc5)c(=O)n43)N(C(=O)OCc3ccccc3)C2=NC(=O)c2ccccc2)c(OC)c1	·	8.6*	·	·	0	0
Cc1cc(=O)[nH]c(SCC(=O)Nc2cccc(C)c2C)n1	·	-3	·	·	·	·
c1ccc(C2Nc3ccccc3-c3nc4ccccc4n32)cc1 (stereo not drawn)	95	4	-9	2	·	·
CCOc1ccc(/C(O)=C2/C(=O)C(=O)N(CCOCCO)C2c2ccccn2)cc1 (stereo not drawn)	96	8.6*	-4	3	-1	1
OCC1OC(n2cnc3c(SCc4ccccc4)ncnc32)C(O)C1O (stereo not drawn)	95	8.7*	0	0	13*	1
C/C(=N\NC(=O)c1ccc(NS(=O)(=O)c2cccs2)cc1)c1ccc(Cl)cc1	104	9.1*	0	0	3	0
Cc1ccc(-c2cc(-c3ccccc3[N+](=O)[O-])[nH]n2)c(O)c1	102	-1	-1	2	·	·
Cc1ccc(S(=O)(=O)/N=C2/NC(=O)/C(=C\c3ccccc3)S2)cc1	97	0	-5	4	·	·
O=C(C=Cc1ccc(OCc2ccccc2)cc1)c1c(F)cccc1F	·	10*	·	1	9.9*	1
SMILES	ABCB6 inh MLPCN	SMARCA2 act	MsrA act	MsrA inhibitor	SMARCA2 act conf	VP16 Luc act
O=C(CSc1cccc[n+]1[O-])Nc1ccccc1Oc1ccccc1	101	8.4*	1	1	10*	2
COCc1cn([C@H]2C[C@@H]3O[C@H](CO)CC[C@@H]3O[C@@H]2CCc2ccc(-c3ccc(OC)cc3)cc2)nn1	·	-3	·	·	·	·
COc1ccc(Br)cc1S(=O)(=O)n1ccnc1C	87	4	-6	0	·	·
Cc1ccc(NC(=O)C2CCCN(c3ncccn3)C2)cc1C (stereo not drawn)	105	15*	-1	1	7	7.0*
Cc1ccc(Nc2nc(N)nc(CCl)n2)cc1	98	-12	-4	-1	·	·
COc1cccc(/C=N/NC(=O)CN(C2=NS(=O)(=O)c3ccccc32)c2ccccc2)c1	100	0	-1	0	·	·
N#CCC[C@@H]1CC[C@]2(CCCN(C(=O)C3CCCCC3)C2)O1	·	-1	·	·	·	·
N/C(CS(=O)(=O)c1ccccn1)=N\OC(=O)c1ccccc1Cl	97	11*	-9	0	3	8.0*
COc1cc(CN(C(=S)NCC(=O)NC2CC2)C2CCCC2)cc(OC)c1OC	97	9.6*	-9	0	-3	0
COc1ccc(C(=O)C=Cc2cccs2)c(O)c1	98	8.2*	-5	2	5	5.7*
COc1cccc(N2CCN(CC(=O)NCc3ccc(Cl)cc3)CC2)c1	·	2	·	·	·	·
COc1ccc2cc(C#N)c(SCC(=O)NNC(=O)Cc3ccccc3)nc2c1	96	9.1*	-2	1	1	1
Cc1ccc(N=Nc2[nH]c3ccccc3c2O)cc1	98	9.1*	-2	-1	14*	5
CC(=O)N/C(=N/c1nc(C)cc(C)n1)Nc1ccc(C)cc1Cl	94	1	0	0	·	·
CSc1nnc(NC(=O)c2nc(S(=O)(=O)Cc3cccc(C)c3)ncc2Cl)s1	106	-12	-4	1	·	·
CN(C)c1ccc(-c2ccc3c(=O)c4ccccc4n(C)c3c2)cn1	99	8.5*	-3	0	9.8*	11*
Fc1cccc(F)c1-n1c(CN2CCCCC2)csc1=S	97	0	-11	-1	·	·
CCOc1ccc(NC(=S)N(CCc2c(C)[nH]c3ccc(C)cc23)Cc2cccnc2)cc1	99	-3	-3	0	·	·
Cc1ccccc1NC(=O)c1ccc([N+](=O)[O-])o1	103	11*	0	0	11*	4
Cc1cc(NC(=O)CC2CCCC2)ccc1Br	92	11*	0	0	7	8.6*
O=C(COC(=O)c1ccc(Cl)nc1)Nc1ccc2c(c1)CCC2	101	9.1*	-7	0	-1	0
C=C(c1ccc(OC)cc1)c1ccc(OC)cc1	98	9.3*	0	1	2	2
O=c1c2cc3cc4c(cc3nc2ncn1Cc1cccnc1)OCO4	·	-2	·	·	·	·
CC(=O)N1CCN(c2ccnc3cc(Cl)ccc23)CC1	95	11*	-8	0	-1	-1
COc1ccc(C2C(C(=O)Nc3ccc(Cl)c(Cl)c3)CCC(=O)N2c2ccc(OC)cc2)cc1 (stereo not drawn)	·	-2	·	·	·	·
SMILES	ABCB6 inh MLPCN	SMARCA2 act	MsrA act	MsrA inhibitor	SMARCA2 act conf	VP16 Luc act
O=C(NN=C1C2CC3CC1CC(Cl)(C3)C2)c1ccccn1	108	9.1*	-2	0	7	2
Cc1cc(S(=O)(=O)N2CCC3(CC2)OCCO3)c(C)cc1Cl	100	12*	-4	-1	-3	1
CCOC(=O)C(C)c1c(C)[nH]c(=S)[nH]c1=O (stereo not drawn)	90	0	-2	1	·	·
COc1ccc(/C(N)=N/OC(=O)c2ccc([N+](=O)[O-])c(C)c2)cc1OC	101	0	-4	-1	·	·
CC(=O)N/C(=N\c1nc(C)cc(C)n1)Nc1ccccc1Cl	92	8.3*	-9	0	4	1
COc1ccc(-n2c(SCC(=O)NNC(=S)Nc3ccccc3)nc3ccccc3c2=O)cc1	·	-3	·	·	·	·
